# In PubChem BioAssay (NCATS):
# Several values for one entry are separate records, joined by “and”; a condition that tells them apart may be missing. Equal entries are not always repeated. Values without a mark were called inactive. Inconclusive results are not listed. Entries that show only a call come without a potency. Activity calls are given as the source filed them. Unless noted, calls come from the whole dose curve; as a rule, active = well fitted curve in the direction sought with a large enough effect; inconclusive = small, poorly fitted or top-dose-only effect, or another doubt; inactive = no such curve, though single readings can be large; an effect the other way counts as inactive or inconclusive.
# Columns and labels:
# [1] = tested on: HeLa; experiment: Primary qHTS to identify gynecologic anti-cancer compounds using libraries of approved drugs and bioactive compounds (AID 1345084); conditions: Gynecologic cancer cell panel viability, ATPlite luminescence, 48 h; series mostly up to 57.5 µM; note: nearly all actives have a fitted effect of over 55% in size; note: potency is the fitted concentration of half-maximal effect
# Procedure, shortened: (§1)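 Measured: luminescence after ATPlite addition (15 min, RT). Exposure: 48 h, 37 C, 5% CO2.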
# [2] = tested on: Hek293T; experiment: as above; conditions: Gynecologic cancer cell panel viability, ATPlite luminescence, 48 h, control line for the selectivity index; series mostly up to 57.5 µM
# Procedure, shortened: as §1
# [3] = tested on: JEG-3; experiment: as above; conditions: Gynecologic cancer cell panel viability, ATPlite luminescence, 48 h; series mostly up to 57.5 µM
# Procedure, shortened: as §1
# [4] = tested on: OV90; experiment: as above; conditions: Gynecologic cancer cell panel viability, ATPlite luminescence, 48 h; series mostly up to 57.5 µM
# Procedure, shortened: as §1
# [5] = tested on: PA-1; experiment: as above; conditions: Gynecologic cancer cell panel viability, ATPlite luminescence, 48 h; series mostly up to 57.5 µM
# Procedure, shortened: as §1
# [6] = tested on: SKOV3; experiment: as above; conditions: Gynecologic cancer cell panel viability, ATPlite luminescence, 48 h; series mostly up to 57.5 µM
# Procedure, shortened: as §1
# [7] = tested on: Tov-21-G; experiment: as above; conditions: Gynecologic cancer cell panel viability, ATPlite luminescence, 48 h; series mostly up to 57.5 µM
# Procedure, shortened: as §1
# [8] = tested on: Tov112D; experiment: as above; conditions: Gynecologic cancer cell panel viability, ATPlite luminescence, 48 h; series mostly up to 57.5 µM
# Procedure, shortened: as §1
# [9] = Drug repurposing screens with cells derived from glioblastoma tumor samples (AID 1345199); conditions: GBM patient neurospheres viability, ATP luminescence, 48 h; note: nearly all actives have a fitted effect of over 40% in size; note: potency is the fitted concentration of half-maximal effect
# Procedure, shortened: (§2)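 Primary testing used CD133+ neurospheres from four GBM patients, seven concentrations, 48 h exposure and ATP-based viability; confirmation added three slower-growing patient lines.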
# [10] = tested on: astro; experiment: as above; conditions: viability, ATP luminescence, 48 h; series mostly up to 45.9 µM
# Procedure, shortened: as §2
# [11] = molecular target: Nuclear receptor subfamily 1 group I member 2 (Rattus norvegicus) (UniProt Q9R1A7); experiment: qHTS assay for small molecule activators of the rat pregnane X receptor (rPXR) signaling pathway (AID 651751; call rule not given here); conditions: rPXR reporter cells, luciferase (One-Glo), 24 h
# Chain of Nuclear receptor subfamily 1 group I member 2 (Rattus norvegicus) (Q9R1A7 whole entry, looked up): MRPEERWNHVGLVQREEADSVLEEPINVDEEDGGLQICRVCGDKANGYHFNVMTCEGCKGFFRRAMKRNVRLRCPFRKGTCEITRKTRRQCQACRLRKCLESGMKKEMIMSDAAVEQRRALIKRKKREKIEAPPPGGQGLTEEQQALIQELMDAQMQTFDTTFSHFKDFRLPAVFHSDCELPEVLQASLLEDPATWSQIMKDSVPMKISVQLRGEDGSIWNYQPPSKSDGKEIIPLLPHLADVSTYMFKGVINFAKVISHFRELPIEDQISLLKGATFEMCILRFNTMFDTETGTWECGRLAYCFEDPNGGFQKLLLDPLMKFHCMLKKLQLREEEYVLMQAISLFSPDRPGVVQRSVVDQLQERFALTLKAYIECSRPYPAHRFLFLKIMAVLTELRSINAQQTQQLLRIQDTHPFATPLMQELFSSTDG
# [12] = qHTS assay for small molecule activators of the human pregnane X receptor (PXR) signaling pathway (AID 720659; call rule not given here)
# [13] = at 45.9 µM (top of the series), tumour line B
# [14] = at 45.9 µM (top of the series), tumour line D
# [15] = at 46 µM (top of the series), tumour line A
# [16] = at 46.1 µM (top of the series), tumour line C
# [17] = at 20 µM (top of the series), tumour line C
# [18] = at 21.2 µM (top of the series), tumour line B
# [19] = at 21.3 µM (top of the series), tumour line A
smiles,measurement,setting,value
Cc1[nH]c(=O)c(C#N)cc1-c1ccc2nccn2c1,Potency,[1],inactive
same,Potency,[2],inactive
same,Potency,[3],inactive
same,Potency,[4],inactive
same,Potency,[5],inactive
same,Potency,[6],inactive
same,Potency,[7],inactive
same,Potency,[8],inactive
same,"activity, negative = cell killing",[9]; [13],-4%
same,"activity, negative = cell killing",[9]; [14],0.316%
same,"activity, negative = cell killing",[9]; [15],-27%
same,"activity, negative = cell killing",[9]; [16],-6.47%
same,Potency,[10],inactive
C[C@@H]1CN(Cc2ccc(F)cc2)[C@@H](C)CN1C(=O)c1cc2c(C(=O)C(=O)N(C)C)cn(C)c2cc1Cl,Potency,[1],inactive
same,Potency,[2],inactive
same,Potency,[3],inactive
same,Potency,[4],inactive
same,Potency,[5],inactive
same,Potency,[6],inactive
same,Potency,[7],inactive
same,Potency,[8],inactive
Nc1nc2c(ncn2COCCO)c(=O)[nH]1,Potency,[1],inactive
same,Potency,[2],inactive
same,Potency,[3],inactive
same,Potency,[4],inactive
same,Potency,[5],inactive
same,Potency,[6],inactive
same,Potency,[7],inactive
same,Potency,[8],inactive
same,"activity, negative = cell killing",[9]; [17],-13.6%
same,"activity, negative = cell killing",[9]; [18],-4.96%
same,"activity, negative = cell killing",[9]; [19],-33.2%
same,Potency,[10],inactive
CN(C)c1ccc(Nc2nc(N)n(C(=O)c3c(F)cccc3F)n2)cc1,Potency,[1],12.6 µM (active)
same,Potency,[2],inactive
same,Potency,[3],inactive
same,Potency,[4],inactive
same,Potency,[5],inactive
same,Potency,[6],inactive
same,Potency,[7],inactive
same,Potency,[8],inactive
Cc1[nH]c(=O)c(C#N)cc1-c1ccncc1,Potency,[1],inactive
same,Potency,[2],inactive
same,Potency,[3],inactive
same,Potency,[4],inactive
same,Potency,[5],inactive
same,Potency,[6],inactive
same,Potency,[7],inactive
same,Potency,[8],inactive
same,"activity, negative = cell killing",[9]; [13],-10.7%
same,"activity, negative = cell killing",[9]; [14],4.86%
same,"activity, negative = cell killing",[9]; [15],-23.5%
same,"activity, negative = cell killing",[9]; [16],2.71%
same,"activity, negative = cell killing","[9]; at 91.6 µM (top of the series), tumour line B",-14.8%
same,"activity, negative = cell killing","[9]; at 91.6 µM (top of the series), tumour line D",7.24%
same,"activity, negative = cell killing","[9]; at 99.2 µM (top of the series), tumour line C",-28.5%
same,Potency,[10],inactive
same,max response,[11],2.46%
O=C(O)COCCN1CCN(C(c2ccccc2)c2ccc(Cl)cc2)CC1 (configuration not stated),Potency,[1],inactive
same,Potency,[2],inactive
same,Potency,[3],inactive
same,Potency,[4],inactive
same,Potency,[5],inactive
same,Potency,[6],inactive
same,Potency,[7],inactive
same,Potency,[8],inactive
same,"activity, negative = cell killing",[9]; [17],-26.4%
same,"activity, negative = cell killing",[9]; [18],-3.42%
same,"activity, negative = cell killing","[9]; at 21.2 µM (top of the series), tumour line D",-18.8%
same,"activity, negative = cell killing",[9]; [19],-26.6%
same,Potency,[10],inactive
Clc1ccc(Nc2nnc(Cc3ccncc3)c3ccccc23)cc1,Potency,[1],inactive
same,Potency,[2],inactive
same,Potency,[3],inactive
same,Potency,[4],inactive
same,Potency,[5],inactive
same,Potency,[6],inactive
same,Potency,[7],inactive
same,Potency,[8],inactive
NC(=O)c1cnccn1,Potency,[1],inactive
same,Potency,[2],inactive
same,Potency,[3],inactive
same,Potency,[4],inactive
same,Potency,[5],inactive
same,Potency,[6],inactive
same,Potency,[7],inactive
same,Potency,[8],inactive
same,"activity, negative = cell killing",[9]; [13],-8.76%
same,"activity, negative = cell killing",[9]; [14],-23.3%
same,"activity, negative = cell killing",[9]; [15],-24.5%
same,"activity, negative = cell killing",[9]; [16],-17%
same,Potency,[10],inactive
same,max response,[11],-0.614% and 3.04%
same,outcome,[12],inactive
Cc1ccc(-n2nc(C(C)(C)C)cc2NC(=O)Nc2ccc(OCCN3CCOCC3)c3ccccc23)cc1,Potency,[1],inactive
same,Potency,[2],inactive
same,Potency,[3],inactive
same,Potency,[4],inactive
same,Potency,[5],inactive
same,Potency,[6],inactive
same,Potency,[7],inactive
same,Potency,[8],inactive
same,"activity, negative = cell killing",[9]; [13],12.9%
same,"activity, negative = cell killing",[9]; [14],-19.4%
same,"activity, negative = cell killing",[9]; [16],-25.6%
Cc1cc(SCc2sc(-c3ccc(C(F)(F)F)cc3)nc2C)ccc1OCC(=O)O,Potency,[1],inactive
same,Potency,[2],inactive
same,Potency,[3],inactive
same,Potency,[4],inactive
same,Potency,[5],inactive
same,Potency,[6],inactive
same,Potency,[7],inactive
same,Potency,[8],inactive
CC(C)OC(=O)C1=CN(C(=O)c2ccc(F)c(F)c2)CC(C)(C)c2c1[nH]c1ccccc21,Potency,[1],inactive
same,Potency,[2],inactive
same,Potency,[3],inactive
same,Potency,[4],inactive
same,Potency,[5],inactive
same,Potency,[6],inactive
same,Potency,[7],inactive
same,Potency,[8],inactive
CNC(=O)c1ccc(C)c(-n2c(C)cc(OCc3ccc(F)cc3F)c(Br)c2=O)c1,Potency,[1],inactive
same,Potency,[2],inactive
same,Potency,[3],inactive
same,Potency,[4],inactive
same,Potency,[5],inactive
same,Potency,[6],inactive
same,Potency,[7],inactive
same,Potency,[8],inactive
CN(C(=O)c1ccc(F)cc1C(F)(F)F)C1CCN(c2nnc(-c3ccnn3C)c3ccccc23)CC1,Potency,[1],inactive
same,Potency,[2],inactive
same,Potency,[3],inactive
same,Potency,[4],inactive
same,Potency,[5],inactive
same,Potency,[6],inactive
same,Potency,[7],inactive
same,Potency,[8],inactive
O=C1CCCC2=C1C(c1[nH]ncc1Cl)N=C(Nc1nc3ccccc3o1)N2 (configuration not stated),Potency,[1],inactive
same,Potency,[2],inactive
same,Potency,[3],inactive
same,Potency,[4],inactive
same,Potency,[5],inactive
same,Potency,[6],inactive
same,Potency,[7],inactive
same,Potency,[8],inactive
O=C(Nc1ccc(F)c(C(F)(F)F)c1)Nc1nnc(-c2ccncc2)s1,Potency,[1],inactive
same,Potency,[2],inactive
same,Potency,[3],inactive
same,Potency,[4],inactive
same,Potency,[5],inactive
same,Potency,[6],inactive
same,Potency,[7],inactive
same,Potency,[8],inactive
Cc1cn[nH]c1,Potency,[1],inactive
same,Potency,[2],inactive
same,Potency,[3],inactive
same,Potency,[4],inactive
same,Potency,[5],inactive
same,Potency,[6],inactive
same,Potency,[7],inactive
same,Potency,[8],inactive
same,"activity, negative = cell killing",[9]; [13],0.573%
same,"activity, negative = cell killing",[9]; [14],-5.07%
same,"activity, negative = cell killing",[9]; [15],-17.3%
same,"activity, negative = cell killing",[9]; [16],-3.17%
same,Potency,[10],inactive
COc1cc2c(cc1OC)CN(CCc1ccc(NC(=O)c3cccc4c(=O)c5cccc(OC)c5[nH]c34)cc1)CC2,Potency,[1],inactive
same,Potency,[2],inactive
same,Potency,[3],inactive
same,Potency,[4],inactive
same,Potency,[5],inactive
same,Potency,[6],inactive
same,Potency,[7],inactive
same,Potency,[8],inactive
c1ccc([C@H]2CN3CCSC3=N2)cc1,Potency,[1],inactive
same,Potency,[2],inactive
same,Potency,[3],inactive
same,Potency,[4],inactive
same,Potency,[5],inactive
same,Potency,[6],inactive
same,Potency,[7],inactive
same,Potency,[8],inactive
same,"activity, negative = cell killing",[9]; [13],-5.9%
same,"activity, negative = cell killing",[9]; [14],-15.5%
same,"activity, negative = cell killing",[9]; [16],-7.79%
same,Potency,[9]; tumour line A,15.8 µM (active)
same,Potency,[10],inactive
